# According to article PMC4336329 (PLoS ONE, 2015):
# The campaign covered roughly 310,000 compounds. About 14,000 (4.5%) showed an effect of 50% or more. The effect is printed as a negative number. The full list was thinned out, with strong results kept by preference.
# Target: human ether-à-go-go-related gene (hERG) potassium channel (human, UniProt Q12809)
# Experiment: primary screen, population patch clamp on CHO cells stably expressing hERG; higher = less effect of the substance
# 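Further: peak tail current of the secondary pulse compared with the same well before compound.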
# human ether-à-go-go-related gene (hERG) potassium channel, sequence (Q12809 whole entry, looked up): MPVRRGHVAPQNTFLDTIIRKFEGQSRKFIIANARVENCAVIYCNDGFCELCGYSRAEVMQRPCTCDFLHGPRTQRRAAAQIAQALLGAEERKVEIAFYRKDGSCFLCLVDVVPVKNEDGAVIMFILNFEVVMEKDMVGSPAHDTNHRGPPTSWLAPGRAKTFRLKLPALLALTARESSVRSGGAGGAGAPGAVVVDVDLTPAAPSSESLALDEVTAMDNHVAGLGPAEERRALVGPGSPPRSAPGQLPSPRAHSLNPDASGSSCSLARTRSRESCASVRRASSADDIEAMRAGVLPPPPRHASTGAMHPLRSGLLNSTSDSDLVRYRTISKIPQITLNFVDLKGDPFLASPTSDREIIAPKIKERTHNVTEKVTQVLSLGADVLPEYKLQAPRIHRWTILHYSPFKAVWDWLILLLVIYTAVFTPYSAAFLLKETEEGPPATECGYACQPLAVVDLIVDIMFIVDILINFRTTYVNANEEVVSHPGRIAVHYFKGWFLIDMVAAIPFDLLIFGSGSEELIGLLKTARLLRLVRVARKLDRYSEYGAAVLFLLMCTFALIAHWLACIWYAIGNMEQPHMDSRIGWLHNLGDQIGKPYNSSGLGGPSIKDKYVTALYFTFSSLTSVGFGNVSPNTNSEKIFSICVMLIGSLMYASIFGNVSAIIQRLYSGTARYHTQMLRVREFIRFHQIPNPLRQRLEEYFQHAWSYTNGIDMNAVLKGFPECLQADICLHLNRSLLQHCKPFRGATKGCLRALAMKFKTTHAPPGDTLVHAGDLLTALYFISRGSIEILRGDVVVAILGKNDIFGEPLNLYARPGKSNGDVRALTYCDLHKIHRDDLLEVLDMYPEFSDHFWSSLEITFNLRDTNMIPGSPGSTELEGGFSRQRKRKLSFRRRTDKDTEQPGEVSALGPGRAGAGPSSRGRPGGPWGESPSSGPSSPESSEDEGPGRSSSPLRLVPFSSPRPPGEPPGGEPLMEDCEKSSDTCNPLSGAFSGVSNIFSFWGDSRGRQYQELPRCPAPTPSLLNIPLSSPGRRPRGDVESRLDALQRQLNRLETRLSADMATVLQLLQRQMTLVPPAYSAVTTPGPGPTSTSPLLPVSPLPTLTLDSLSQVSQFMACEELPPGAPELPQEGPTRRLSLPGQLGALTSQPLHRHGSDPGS
row,SMILES,"hERG current change (%, negative = inhibition) at 10uM"
1,CCOC(=O)SC1=N/C(=C\c2ccc(N(C)C)cc2)C(=O)S1,14.9%
2,O=C(NCCCn1ccnc1)/C(=C/c1cccs1)NC(=O)c1ccco1,-50.8%
3,CC1CCN(S(=O)(=O)c2ccc3ncn(CC(=O)N4CCN(C)CC4)c(=O)c3c2)CC1,-16.3%
4,Br.N#Cc1ccc(OCC(=O)NN2Cc3ccccc3C2=N)cc1,4.14%
5,CCOc1cc(/C=C\[N+](=O)[O-])ccc1OCC(=O)N1CCOCC1,-50.5%
6,CC1CCc2sc(C(=O)NCC(c3ccco3)N3CCCCC3)cc2C1 (stereo not drawn),-30.8%
7,CN(Cc1ccccc1)C(=O)COC(=O)c1ccccc1Nc1ccccc1,13%
8,COc1ccc(Nc2cc(C)nc3ccc(OC)cc23)cc1,-52.3%
9,Cc1ccccc1NC(=O)Cn1c(CCC(=O)O)ccc1-c1cccs1,15.4%
10,CCN(CC)c1ccc(/C=N/OCC(=O)Nc2cccc(C)c2)cc1,-2.16%
11,O=C1OCCN1C(=O)[C@H]1[C@H](c2ccc([N+](=O)[O-])cc2)C(c2cccc(Cl)c2)=NN1c1ccccc1,5.99%
12,O=C1CC(c2ccc(F)cc2)CC2=C1C(c1ccc([N+](=O)[O-])o1)Nc1ccccc1N2 (stereo not drawn),-47.3%
13,O=C(CCc1nnc2ccc(NCc3ccco3)nn12)N1CCN(c2ccccc2F)CC1,-20.5%
14,COc1ccc(C(=O)NCCN2C(=O)S/C(=C\c3cccnc3)C2=O)c(OC)c1OC,-9.86%
15,CCC(C)NCCOCCOc1cc(C)c(Cl)c(C)c1.O=C(O)C(=O)O (stereo not drawn),-59.2%
16,CS(=O)(=O)N(CC(=O)N1CCOCC1)Cc1ccc(Cl)cc1,4.67%
17,COc1cc2c3nnc(-c4ccc(F)cc4)c-3cn(Cc3ccc(C)cc3)c2cc1OC,2.79%
18,CCOc1ccc(Nc2nc(N3CCOCC3)nc(N3CCOCC3)n2)cc1,-17.9%
19,CC(=O)/C=C(\C)Nc1ccc(-c2cnc(-c3ccccc3)o2)cc1,-4.59%
20,CC(C)CNC(=O)c1nn(Cc2ccccc2)c(=O)c2ccccc12,-16%
21,CCOC(=O)c1[nH]c(C)c(C(=O)OCC(=O)N(C)C2CCS(=O)(=O)C2)c1C (stereo not drawn),29%

row,SMILES,"hERG current change (%, negative = inhibition) at 10uM"
1,O=C(NCCc1ccccc1)c1ccc(Cl)c(S(=O)(=O)N2CCCC2)c1,-23.1%
2,CN(c1ccccc1)S(=O)(=O)c1cc(C(=O)OCC(N)=O)ccc1Cl,-4.09%
3,COc1cc(CNCc2ccc(SC)cc2)cc(OC)c1,-14.9%
4,COc1ccc(-c2c(C#Cc3ccsc3)c3ccccc3n2C)cc1,-6.31%
5,Nc1c(C=C2C=CC(=O)C=C2)c(=O)nc2sc(CC(=O)N3CCCCC3)nn12,15.6%
6,CC(C)=CCc1c(-c2ccc(O)cc2O)oc2c3c(cc(O)c2c1=O)OC(C)(C)C=C3,17.6%
7,Cc1cccc(OC(C)C(=O)N2CCCN(C)CC2)c1C (stereo not drawn),1.75%
8,Cc1cc(Br)ccc1OCCOCCN1CCCC1.O=C(O)C(=O)O,-60.7%
9,CCCn1c(N)nc2ccccc21,8.05%
10,Cc1cc(N2CCN(c3cccc(C(F)(F)F)c3)CC2)n2ncnc2n1,-37%
11,Fc1ccc(NC(=S)N2CCCC2)cc1Cl,8.95%
12,Cc1nc(Nc2nc3ccccc3o2)nc(C)c1C,10.3%
13,COc1cccc(NC(=O)CSc2nc3ccccc3c(=O)n2CCCC(=O)N2CCCC2)c1,-67.3%
14,Oc1ccccc1-c1nc(N2CCN(Cc3ccccc3)CC2)c2ccccc2n1,10.5%
15,OC(COC(c1ccccc1)c1ccccc1)CN1CCCCC1 (stereo not drawn),-62.9%
16,CCCCNC(=O)Cn1cnc2sc(C)c(S(=O)(=O)N3CCN(c4ccccc4OC)CC3)c2c1=O,11.4%
17,COC(=O)CSc1[nH]c2ccc(Br)cc2c1[N+](=O)[O-],16.7%
18,COc1cc(OC)cc(C(=O)NCC2CCCN(Cc3ccc(SC)cc3)C2)c1 (stereo not drawn),-72.3%
19,CC1=CC=CC2=NC(=O)CC(C)(C(=O)N(CC(=O)NC3CCCC3)c3ccc(F)cc3)N12 (stereo not drawn),11.1%
20,O=C1C2CCCN2C(=O)N1CCCN1CCN(c2ccc([N+](=O)[O-])cc2)CC1 (stereo not drawn),-68.3%
21,N#CCSc1nc2ccccc2c(=O)n1CCCC(=O)NCc1ccco1,-33.7%

row,SMILES,"hERG current change (%, negative = inhibition) at 10uM"
1,COc1ccc(-c2csc(NC(=O)c3cccc(N4C(=O)CCC4=O)c3)n2)cc1OC,-1.68%
2,CCOC(=O)c1c(NC(=O)C2CCCO2)sc(C(=O)OC(C)(C)C)c1C (stereo not drawn),9.29%
3,OC1(c2ccc(Cl)cc2)CCN(Cc2cn[nH]c2-c2ccc(F)cc2)CC1,-68.7%
4,CCN(CCCNC(=O)C1CCC(=O)N1Cc1ccc(C)cc1)c1cccc(C)c1 (stereo not drawn),-24.9%
5,CC(NCc1ccc(Cl)cc1Cl)C(O)c1ccccc1.Cl (stereo not drawn),-26.6%
6,Cc1nc2sc(C(c3ccc(F)cc3)N3CCOCC3)c(O)n2n1 (stereo not drawn),9.62%
7,Nc1c2c(nc3sc4c(c13)CCCCC4)CCCCC2,-25.9%
8,CC(C(=O)N1CCCc2c1c(=O)oc1ccc(O)cc21)N1CCc2ccccc2C1 (stereo not drawn),-56.5%
9,Cc1cccc(NC(=O)[C@@H](CC(C)C)NC(=O)[C@@H]2Cc3ccccc3CN2)c1,-40.7%
10,NC(=O)CC(NC(=O)c1cccc(Br)c1)c1ccc(NC2CCN(Cc3ccccc3)CC2)c([N+](=O)[O-])c1 (stereo not drawn),6.8%
11,Cc1ccc(S(=O)(=O)c2cnc3cc(C)nn3c2N)cc1,0.694%
12,O=C(Cn1nnc2ccccc2c1=O)Nc1cc(C(F)(F)F)ccc1N1CCOCC1,-14.5%
13,CCCCOc1ccc(C(=O)N2CCNC(=O)C2CC(=O)OC(C)C)cc1 (stereo not drawn),13.1%
14,O=C(/C=C/c1ccccc1[N+](=O)[O-])N1CCN(c2ccccc2F)CC1,-13.8%
15,CN(CCc1ccccn1)C(=O)c1ccc(OC2CCN(CCc3ccccc3)CC2)cc1,-58.5%
16,CC(C)C[C@H](NC(=O)C1(c2ccccc2)CCN(C(=O)OC(C)(C)C)CC1)C(=O)N1CCC[C@H]1C(=O)O,9.37%
17,CCOc1ccccc1CN1CCN(Cc2ccc(C)o2)C(CCO)C1 (stereo not drawn),-12.9%
18,O=C(Nc1cc(Sc2ccccn2)cc([N+](=O)[O-])c1)c1ccc(Cl)cc1,11.6%
19,O=C(O)C(=O)O.OC(COCc1ccco1)CN1CCN(c2ccccc2)CC1 (stereo not drawn),-24.8%
20,CC(C(=O)N1CCc2ccccc21)N1CCc2ccccc2C1 (stereo not drawn),-18.9%
21,COc1ccc(Cl)cc1NC(=O)CN(C)Cc1ccc(OC)c(OC)c1,-9.72%

row,SMILES,"hERG current change (%, negative = inhibition) at 10uM"
1,CSc1ccc(CN(C)CC(=O)Nc2ccc(NC(C)=O)cc2)cc1,-25.8%
2,O=C(O)C(=O)O.O=C(c1ccc(F)cc1)N1CCN(C2CCC(c3ccccc3)CC2)CC1 (stereo not drawn),-76%
3,COc1ccc(Cl)cc1NC(=O)C(C)Sc1nnc(C2CC2)n1C1CC1 (stereo not drawn),-69.5%
4,O=C(CCN1C(=O)c2ccccc2C1=O)Nc1ccc(F)cc1,-6%
5,Cc1ccccc1OCc1ccc(C(=O)N2CCOCC2)o1,6.86%
6,Cl.N=c1n(CCO)c2ccccc2n1CCOc1ccc(Cl)cc1Cl,-63.8%
7,Brc1cccc(CNCC2CCCO2)c1 (stereo not drawn),4.72%
8,Cc1ccc(-c2cc(-c3ccccc3)nc(N(C)N)n2)cc1,16.7%
9,O=C1CC2(CCN(C(=O)c3c(F)cccc3Cl)CC2)Oc2ccccc21,-41.2%
10,Br.CCCn1c(=N)n(CC(=O)c2ccc(OCC(=O)OC)cc2)c2ccccc21,-52.7%
11,Clc1ccc(-n2nnnc2-c2ccccc2)cc1,-0.933%
12,O=C(c1cc(-c2ccccn2)nc2ccc(Cl)cc12)N1CCN(CCc2ccccc2)CC1,6.73%
13,OCC1(Cc2ccccc2)CCCN(Cc2ccc3c(c2)OCCO3)C1 (stereo not drawn),-24.6%
14,COc1ccc(OC)c2nc(-c3cccnc3)ccc12,10.2%
15,O=C(NCc1cccc(Br)c1)C1CC2Cn3c(nc4ccccc43)C2N1Cc1ccccc1 (stereo not drawn),-74.2%
16,CCC[N+](C)(C)C(C)C(OC(C)=O)c1ccccc1.[I-] (stereo not drawn),15.5%
17,CC(C)Oc1ccc(CN2CCCC(CO)(Cc3ccccc3)C2)cc1CO (stereo not drawn),-43.1%
18,COc1cc(/C=N/Nc2ccc(Cl)c(C(=O)O)c2)ccc1OCC(=O)N1C(C)CCCC1C (stereo not drawn),16.5%
19,COc1ccc(/C=N/N=C/c2ccc(OC)cc2)cc1,14%
20,Cc1ccccc1-c1nc(CN2CCC(C(=O)NC3CCCCC3)CC2)c(C)o1,-67.7%
21,N#CC(c1ccc(Cl)nn1)c1c(F)cccc1Cl (stereo not drawn),9.59%
